Assay [1] relates to Plasmodium falciparum Sir2 (PF13_0152, Sir2A). As to the kind of experiment: pfSir2 binders on small-molecule microarrays, primary screen, biochemical, small-molecule microarray, 635 nm fluorescence (AID 1098).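 Also: score merges spot fluorescence intensity with its signal-to-noise ratio.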 The conditions noted are these: small-molecule microarray binding, fluorescence 635 nm; higher = more signal.
Assay [2] in a line: small-molecule microarray binders of probe aDKK1, primary screen, biochemical, biotinylated probe, 635/667 nm fluorescence (AID 1099).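 Also: score merges 667nm spot fluorescence with signal to noise across triplicate slides.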 As to conditions: higher = more signal.
Assay [3] is described as follows: small-molecule microarray binders of probe aCHRDL2, primary screen, biochemical, biotinylated probe, 635/667 nm fluorescence (AID 1100). The conditions noted are these: higher = more signal.
The nature of assay [4]: splicing luciferase reporter signal modulators, primary screen, spliceosome inhibition project, cell-based, HEK293, splice +/- reporter (AID 1101).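 Also: HEK293 cells carrying a splicing-competent luciferase reporter gene; test concentration not given here.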 As to conditions: luminescence, 24 h, higher = more signal, called active from +8 up or from −8 down. A general note: In a reporter assay the amount or activity of a reporter protein is the signal.
Assay [5] deals with Fibroblast growth factor 10 (Homo sapiens) (UniProt O15520). As to the kind of experiment: FGF10 binders on small-molecule microarrays, primary screen, biochemical, small-molecule microarray, 635 nm fluorescence (AID 1102). The conditions noted are these: FGF10 binding, fluorescence 635 nm, higher = more signal.
Assay [6] concerns glycogen synthase kinase-3 (GSK3A per assay name; protocol says GSK3B). Briefly: GSK3 binders on small-molecule microarrays, primary screen, biochemical, small-molecule microarray, 635 nm fluorescence, GSK3A (AID 1103). Also: the record names both GSK3A and GSK3B. As to conditions: small-molecule microarray binding, fluorescence 635 nm; higher = more signal.
In assay [7] the target is Epidermal growth factor receptor (Homo sapiens) (UniProt P00533). Briefly: EGFR binders on small-molecule microarrays, primary screen, biochemical, small-molecule microarray, 635 nm fluorescence (AID 1104).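 Also: score merges 667 nm emission intensity with spot signal to noise over triplicate slides.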 As to conditions: EGFR binding, higher = more signal.
The target of assay [8] is Follistatin-related protein 3 (Homo sapiens) (UniProt O95633). Briefly: FSTL3 binders on small-molecule microarrays, primary screen, biochemical, small-molecule microarray, 635 nm fluorescence (AID 1105).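 Also: score merges emission near 667 nm and signal to noise per printed spot across three slides.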 As to conditions: FSTL3 binding, higher = more signal.
Assay [9] addresses Dickkopf-related protein 1 (Homo sapiens) (UniProt O94907). Briefly: DKK1 binders on small-molecule microarrays, primary screen, biochemical, small-molecule microarray, 635 nm fluorescence scan (AID 1106).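 Also: score merges emission near 667 nm with signal to noise over three replicate slides.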 As to conditions: DKK1 binding, higher = more signal.
Assay [10] concerns Inhibin beta A chain (activin A). As to the kind of experiment: INHBA (activin A) binders on microarrays, primary screen, biochemical, small-molecule microarray, 635 nm fluorescence scan (AID 1107).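 Also: mouse activin A protein probed at 4.33 µg/mL on printed slides; score merges bound-protein fluorescence near 667 nm with spot signal-to-noise.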 As to conditions: small-molecule microarray binding, higher = more signal.
The subject of assay [11] is Human papillomavirus type 1a protein E7 (residues 44-93). Briefly: HPV1a E7 fragment binders on microarrays, primary screen, biochemical, small-molecule microarray, residues 44-93, 635 nm fluorescence (AID 1108).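 Also: E7 fragment applied at 1 µg/mL in TBST for 1 h at 4 C; score combines spot fluorescence with its signal to noise ratio.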 The conditions noted are these: small-molecule microarray binding, fluorescence 635 nm; higher = more signal.
A short description of assay [12]: modulators of HCV replicon luciferase signal, primary screen, HCV replication inhibitor project, Huh7 cells, luciferase reporter (AID 1109).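 Also: huh7 hepatoma cells harbouring a luciferase neomycin HCV replicon reporter; luciferase luminescence as measure of HCV replicon replication; test concentration not given here.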 The conditions noted are these: 48 h, higher = more signal. (In general: In antiviral work, replicon cells carry a viral genome segment that copies itself.)
Assay [13] has as its target Left-right determination factor 2 (Homo sapiens) (UniProt O00292). Briefly: LEFTY2 binders on small-molecule microarrays, primary screen, biochemical, small-molecule microarray, 635 nm fluorescence scan (AID 1110). As to conditions: LEFTY2 binding, higher = more signal.
For assay [14], the target named is Calmodulin-1 (Homo sapiens) (UniProt P0DP23). Briefly: CALM1 binders on microarrays, EGTA buffer, profiling panel, biochemical, small-molecule microarray, Cy5-labelled CALM1 (AID 1111).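 Also: labelled calmodulin applied in Tris saline Tween buffer holding calcium plus EGTA and DTT.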 As to conditions: Cy5-CALM1 binding fluorescence, higher = more signal.
Assay [15] has the same target. As to the kind of experiment: calcium-bound CALM1 binders on microarrays, profiling panel, artefact control for SMM control-protein annotation, biochemical, small-molecule microarray, Cy5-labelled CALM1, plus calcium (AID 1112).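 Also: score merges spot fluorescence with signal to noise from triplicate slides.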 The conditions noted are these: Cy5-CALM1 binding fluorescence, higher = more signal.
Assay [16] can be described thus: small-molecule microarray binders of probe aWnt5a, primary screen, biochemical, biotinylated probe, 635/667 nm fluorescence (AID 1113).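 Also: score merges 667 nm fluorescence intensity with signal-to-noise per printed feature.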 As to conditions: higher = more signal.
A short description of assay [17]: small-molecule microarray binders of probe aShh, primary screen, biochemical, biotinylated probe, 635/667 nm fluorescence (AID 1114).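 Also: probe is biotin-labelled aShh protein from a stem cell growth factor screen; measures binding of labelled protein to compounds printed on the slide; score merges feature fluorescence at 667 nm with signal-to-noise.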 As to conditions: higher = more signal.
Assay [18] can be described thus: small-molecule microarray binders of probe aNog, primary screen, biochemical, biotinylated probe, 635/667 nm fluorescence (AID 1115).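 Also: probe is biotinylated aNog protein used at 0.15 µg/mL for 1 h at 4 C; z-score combines 667 nm fluorescence of each spot with its signal to noise.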 As to conditions: higher = more signal.
Assay [19] deals with Torsin-1A-interacting protein 1 (Homo sapiens) (UniProt Q5JTV8). As to the kind of experiment: LAP1 binders from COS7 cell lysate, primary screen, small-molecule microarray, 635/667 nm fluorescence (AID 1116). The conditions noted are these: COS7-hLAP1 lysate binding, 635 nm fluorescence, higher = more signal.
Assay [20] concerns the target Alpha-bungarotoxin (Bungarus multicinctus) (UniProt P60615). As to the kind of experiment: alpha-bungarotoxin binders on microarray, profiling panel, artefact control for SMM control protein annotation, biochemical, small-molecule microarray, Alexa647 label, 635/667 nm fluorescence (AID 1117). The conditions noted are these: alpha-BTX-A647 binding fluorescence, higher = more signal.

Active and inactive are the calls of the source.

Chain of Epidermal growth factor receptor (Homo sapiens) (P00533 whole entry, looked up): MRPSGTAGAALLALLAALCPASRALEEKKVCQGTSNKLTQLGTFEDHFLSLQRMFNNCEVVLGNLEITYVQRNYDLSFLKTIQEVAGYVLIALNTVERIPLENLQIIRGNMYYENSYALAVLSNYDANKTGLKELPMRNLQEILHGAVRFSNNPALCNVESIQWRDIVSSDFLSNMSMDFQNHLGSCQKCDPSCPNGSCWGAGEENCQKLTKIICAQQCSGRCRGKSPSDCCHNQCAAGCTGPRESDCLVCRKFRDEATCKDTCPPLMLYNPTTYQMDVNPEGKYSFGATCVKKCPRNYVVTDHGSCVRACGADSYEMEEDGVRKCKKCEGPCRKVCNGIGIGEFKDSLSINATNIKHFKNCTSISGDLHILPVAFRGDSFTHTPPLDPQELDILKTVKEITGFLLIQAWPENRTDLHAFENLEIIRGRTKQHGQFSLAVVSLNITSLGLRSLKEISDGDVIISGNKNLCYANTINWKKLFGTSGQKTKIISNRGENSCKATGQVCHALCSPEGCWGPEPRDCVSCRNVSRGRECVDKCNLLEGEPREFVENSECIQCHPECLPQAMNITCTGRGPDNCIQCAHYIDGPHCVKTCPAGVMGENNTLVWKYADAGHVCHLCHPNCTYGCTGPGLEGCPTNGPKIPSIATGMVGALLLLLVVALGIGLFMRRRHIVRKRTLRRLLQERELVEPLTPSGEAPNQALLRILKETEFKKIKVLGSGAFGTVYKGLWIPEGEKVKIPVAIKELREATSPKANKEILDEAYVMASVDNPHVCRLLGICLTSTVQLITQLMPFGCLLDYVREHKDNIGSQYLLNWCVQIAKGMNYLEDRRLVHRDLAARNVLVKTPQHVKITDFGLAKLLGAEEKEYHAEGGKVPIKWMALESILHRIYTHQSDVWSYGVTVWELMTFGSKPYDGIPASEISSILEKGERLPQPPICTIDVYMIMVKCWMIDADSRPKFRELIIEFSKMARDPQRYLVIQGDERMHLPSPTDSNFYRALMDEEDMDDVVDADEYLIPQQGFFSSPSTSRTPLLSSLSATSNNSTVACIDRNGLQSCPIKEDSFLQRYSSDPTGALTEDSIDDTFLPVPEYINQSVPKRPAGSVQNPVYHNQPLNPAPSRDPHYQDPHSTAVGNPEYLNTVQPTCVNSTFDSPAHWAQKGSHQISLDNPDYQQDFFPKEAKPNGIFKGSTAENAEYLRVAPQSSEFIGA
Chain of Fibroblast growth factor 10 (Homo sapiens) (O15520 whole entry, looked up): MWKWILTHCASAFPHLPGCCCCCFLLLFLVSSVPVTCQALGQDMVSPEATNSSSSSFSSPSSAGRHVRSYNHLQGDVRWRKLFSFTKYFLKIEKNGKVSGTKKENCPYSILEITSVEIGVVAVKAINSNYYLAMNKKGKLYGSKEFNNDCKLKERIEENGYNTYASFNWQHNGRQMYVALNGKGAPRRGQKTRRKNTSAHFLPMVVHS
Chain of Torsin-1A-interacting protein 1 (Homo sapiens) (Q5JTV8 whole entry, looked up): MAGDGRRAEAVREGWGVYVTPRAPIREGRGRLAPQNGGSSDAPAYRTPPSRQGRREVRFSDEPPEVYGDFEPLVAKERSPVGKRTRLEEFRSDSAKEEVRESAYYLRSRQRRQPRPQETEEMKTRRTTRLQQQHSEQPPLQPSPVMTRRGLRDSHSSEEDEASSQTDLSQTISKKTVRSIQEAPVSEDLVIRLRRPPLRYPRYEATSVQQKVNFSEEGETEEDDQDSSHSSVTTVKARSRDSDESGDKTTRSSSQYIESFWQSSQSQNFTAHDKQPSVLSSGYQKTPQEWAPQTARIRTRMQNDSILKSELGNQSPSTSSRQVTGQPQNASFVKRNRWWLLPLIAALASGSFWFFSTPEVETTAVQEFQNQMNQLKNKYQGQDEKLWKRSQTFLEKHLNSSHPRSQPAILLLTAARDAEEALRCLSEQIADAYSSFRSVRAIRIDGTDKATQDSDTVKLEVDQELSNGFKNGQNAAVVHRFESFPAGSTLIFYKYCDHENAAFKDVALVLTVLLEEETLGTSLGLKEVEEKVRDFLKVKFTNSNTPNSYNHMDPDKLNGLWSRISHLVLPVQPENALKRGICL
Chain of Alpha-bungarotoxin (Bungarus multicinctus) (P60615 whole entry, looked up): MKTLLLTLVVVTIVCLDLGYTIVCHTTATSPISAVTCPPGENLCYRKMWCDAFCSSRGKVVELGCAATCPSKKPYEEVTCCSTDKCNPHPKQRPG
Chain of Left-right determination factor 2 (Homo sapiens) (O00292 whole entry, looked up): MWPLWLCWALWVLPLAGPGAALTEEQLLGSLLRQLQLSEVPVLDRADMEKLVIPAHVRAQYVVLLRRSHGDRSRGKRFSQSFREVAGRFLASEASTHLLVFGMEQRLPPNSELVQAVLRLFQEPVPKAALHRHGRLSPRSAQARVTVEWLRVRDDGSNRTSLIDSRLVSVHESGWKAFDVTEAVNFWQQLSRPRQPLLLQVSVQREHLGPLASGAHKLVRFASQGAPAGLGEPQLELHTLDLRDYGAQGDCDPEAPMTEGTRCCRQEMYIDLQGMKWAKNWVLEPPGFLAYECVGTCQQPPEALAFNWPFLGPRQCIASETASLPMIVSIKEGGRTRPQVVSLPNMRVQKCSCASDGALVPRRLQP
Chain of Follistatin-related protein 3 (Homo sapiens) (O95633 whole entry, looked up): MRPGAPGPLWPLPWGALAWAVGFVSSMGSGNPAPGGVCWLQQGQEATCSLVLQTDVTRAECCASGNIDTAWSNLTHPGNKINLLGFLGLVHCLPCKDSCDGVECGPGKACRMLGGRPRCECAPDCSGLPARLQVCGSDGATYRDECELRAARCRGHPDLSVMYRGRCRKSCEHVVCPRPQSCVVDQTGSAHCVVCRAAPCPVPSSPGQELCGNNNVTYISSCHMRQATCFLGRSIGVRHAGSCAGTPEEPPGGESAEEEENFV
Chain of Dickkopf-related protein 1 (Homo sapiens) (O94907 whole entry, looked up): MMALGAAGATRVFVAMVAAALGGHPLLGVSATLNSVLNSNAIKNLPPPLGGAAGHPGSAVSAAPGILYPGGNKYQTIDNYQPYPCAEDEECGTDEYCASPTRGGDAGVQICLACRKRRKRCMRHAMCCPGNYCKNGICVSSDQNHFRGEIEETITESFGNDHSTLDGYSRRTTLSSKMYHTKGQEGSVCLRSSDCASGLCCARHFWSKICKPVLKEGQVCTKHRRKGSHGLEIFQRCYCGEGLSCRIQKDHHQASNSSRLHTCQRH

Turning to `COC(=O)[C@H](C)NC(=O)CCC1CC(OC(=O)NCc2ccc3c(c2)OCO3)CC2(CCCC(COC(=O)NCc3ccccc3)O2)O1` (stereo not given in full), the composite z-score is 0.343 in assay [1]; -0.172 in [2]; -0.612 in [3]; 0.894 in assay [5]; 0.821 in assay [6]; 0.293 in [7]. Further, the composite z-score in [8] is 0.832; in [9], 0.893; in assay [10], -0.0611; in assay [11] it was 1.25; in assay [13], 0.508; in assay [14] it was 0.202. Moreover, the composite z-score in assay [15] was -0.558; in assay [16], -0.001; in assay [17], -0.0709; in assay [18], -0.258; in assay [19], 0.179; in [20] it was 0.159. Besides, the z-score was -0.66 (inactive) in [4] and 0.188 in assay [12].

Turning to `CC(CCN1CCCc2nc(C)c(C)cc21)=NO[C@H](C)c1cn([C@@H]2COC[C@H]2O)nn1`, the composite z-score in assay [1] is 0.389; in assay [2], -0.156; in [3], -0.519; in [5], 0.667; in assay [6], 1.11; in [7], 1.06. Also, the composite z-score in assay [8] is 0.884; in [9], 0.902; in [10] it was 1.26; in assay [11], 0.839; in assay [13], 0.831; in assay [14], -0.253. The composite z-score is -0.718 in [15]; -0.0478 in assay [16]; 0.0611 in assay [17]; -0.158 in assay [18]; 0.695 in [19]; 0.102 in assay [20]. Moreover, the z-score in assay [4] is 0.169 (inactive); in [12], 0.0504.

With `COC(=O)CC=C[C@@H](C)[C@@H](C=NOC(C)CN1CCCCc2nc(C)c(C)cc21)OC` (stereo not given in full), the composite z-score in [1] was 0.519; in assay [2], -0.343; in assay [3] it was -0.613; in assay [5], -0.285; in assay [6] it was 0.959; in [7], 0.686. In addition, the composite z-score was 0.975 in [8]; 1.33 in assay [9]; 1.19 in assay [10]; 1.04 in assay [11]; 1.11 in [13]; -0.452 in [14]. Further, the composite z-score is -1.05 in assay [15]; -0.1 in assay [16]; -0.138 in assay [17]; -0.619 in assay [18]; 0.449 in [19]; 0.143 in assay [20]. The z-score in assay [4] was 0.854 (inactive); in assay [12] it was -1.23.

In the case of `CCOC(=O)CCN1C(=O)[C@H]2[C@H]3[C@H](O)[C@H](O)CC(=NOCC=C(C)CCC=C(C)C)[C@@H]3CC[C@H]2C1=O`, the composite z-score in [1] was 0.255; in assay [2] it was 0.333; in [3], -0.202; in assay [5], 1.15; in [6], 0.659; in assay [7] it was 1.17. For the same compound, the composite z-score in assay [8] was 0.825; in assay [9] it was 0.606; in assay [10], -0.259; in [11], -0.401; in [13], 0.631; in assay [14], 0.113. Besides, the composite z-score was -0.672 in assay [15]; -0.1 in assay [16]; -0.179 in assay [17]; -0.0827 in assay [18]; 0.166 in assay [19]; -0.0599 in [20]. Further, the z-score in assay [4] is 0.0459 (inactive); in [12], -0.469.

Take `C=CC[C@@H]1C=C[C@H](Oc2ccc(C)cc2)[C@@H](COC(=O)NCc2cccc3ccccc23)O1`: the composite z-score in assay [1] was 0.45; in [2] it was -0.129; in assay [3], 0.0944; in [5] it was 0.575; in assay [6], -0.224; in [7], -0.156. Also, the composite z-score in assay [8] is 0.201; in [9], 0.142; in [10], 1.03; in assay [11] it was 0.286; in assay [13], 0.129; in [14] it was -0.716. Moreover, the composite z-score was -0.547 in [15]; -0.0271 in assay [16]; -0.0793 in assay [17]; -0.0496 in assay [18]; 0.0431 in [19]; -0.212 in assay [20]. Further, the results for the z-score in [4] and in [12] were -0.566 (inactive) and -2.78, respectively.

As to `CON=C[C@@H](OC)[C@H](C)C=CCC(=O)OC`, the composite z-score in assay [1] is -0.387; in assay [2], -0.171; in assay [3], -0.165; in [5], -0.135; in assay [6], -0.115; in assay [7], 0.327. Besides, the composite z-score in [8] was -0.23; in assay [9], -0.067; in assay [10] it was 0.892; in assay [11], -1.72; in assay [13], 0.262; in assay [14] it was -0.491. Further, the composite z-score was -0.476 in [15]; -0.0573 in [16]; 0.0952 in assay [17]; -0.296 in assay [18]; 0.447 in [19]; -0.023 in [20]. The z-score in assay [4] was -0.165 (inactive); in [12], -0.337.

Source of the values: PubChem BioAssay.
